Bioassay records as filed in PubChem.
IEC-6 cytotox: IEC-6 cytotoxicity, counter-screen for KLF5 inhibitors. luminescence viability. inhibition, % at 5 µM. 290,000 tested, 0.78% active; in the data active = inhibition above about 22%
aSyn 5UTR inh: MLPCN primary screen, SNCA 5' untranslated region; alpha-synuclein 5'UTR reporter, inhibitor activity; inhibition, % (tested at 7.5 µM); 300,000 tested, 0.82% active; in the data active = inhibition above about 60%;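 also: H4 neuroglioblastoma cells stably carrying SNCA 5'UTR luciferase fusion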
BaF3 parental: parental Ba/F3 viability inhibition as JAK2V617F counter-screen | CellTiter-Glo ATP luminescence | 220,000 tested, 1.1% active | inhibition, % at 5.6 µM;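 active = inhibition above a per-campaign cutoff, the mean inhibition of all tested compounds plus 3 SD, cut at about 27% in these data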
KLF5 inh: suppresses KLF5 promoter-driven expression; DLD-1 KLF5 promoter-luciferase reporter, luminescence; inhibition, % at 5 µM; 290,000 tested, 0.23% active; AID 1700;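 active = inhibition above a per-plate limit of that plate's mean compound inhibition plus 3 SD, cut at about 60% in these data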;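 also: higher means less KLF5 promoter-driven luciferase light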
Ba/F3 V617F tox: lowers viability of Ba/F3 cells expressing EpoR and JAK2V617F; ATP luminescence; inhibition, % at 5.6 µM; 220,000 tested, 1.1% active; AID 1446;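 active = inhibition above the campaign mean plus 3 SD over all tested compounds, cut at about 24% in these data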;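 also: cytokine-independent growth of Ba/F3 cells driven by EpoR plus mutant JAK2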
APP transl inh: APP translation inhibition; SH-SY5Y APP 5'UTR-luciferase reporter, luminescence; inhibition, % at 2 µM; 190,000 tested, 0.82% active; AID 1285;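 active = inhibition above a set limit, derived from the sample mean plus 3 SD, cut at about 45% in these data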
Numbers stand for hits; – = inactive; ? = inconclusive; · = no result shown. Rows were chosen to be rich in hits. Some 2.2% of all compounds tested hit in one or more screens of this group.

SMILES	IEC-6 cytotox	aSyn 5UTR inh	BaF3 parental	KLF5 inh	Ba/F3 V617F tox	APP transl inh
COc1ccc(N(C(=O)Cc2cccs2)C(C(=O)NC2CCCC2)c2ccncc2)cc1OC (configuration not stated)	–	–	·	–	·	·
Cc1ccc(-n2c(SCC(=O)Nc3ccc(N4CCOCC4)cc3)nc3ccccc3c2=O)cc1	–	–	–	–	–	–
COc1cc(NC(=O)Cn2ncc(Cl)c(Cl)c2=O)c(C)cc1[N+](=O)[O-]	–	121	73	–	74	95
Cc1cc(N/N=C/c2ccc(O)c(C)c2O)nc(-c2ccccc2O)n1	–	87	–	–	–	–
COc1ccc(N(C(=O)CCl)C(C(=O)NCCc2ccccc2)c2cccs2)cc1 (configuration not stated)	41	–	30	–	102	–
O=[N+]([O-])c1ccc(Sc2nc3ccccc3o2)c([N+](=O)[O-])c1	–	–	–	–	–	63
CN(C)c1nnnn1-c1ccc(Cl)cc1Cl	–	–	–	–	–	–
CC(/C=C1\SC(=S)N(CCCC(=O)Nc2ccc(C(=O)O)cc2)C1=O)=C\c1ccccc1	–	–	–	–	–	–
N#Cc1c(Cl)nsc1NC(=O)c1ccccc1	–	–	40	–	29	–
O=C(Nc1ccc(N2CCOCC2)cc1)c1ccc(Br)o1	–	–	·	–	·	·
COc1ccc(-n2c(-c3ccc(Cl)cc3)c[n+]3c2CCc2ccccc2-3)cc1	–	–	69	–	84	–
CC(CCc1ccccc1)NC(=O)C1CCN(S(=O)(=O)N2CCOCC2)CC1 (configuration not stated)	–	–	91	–	–	–
CCOc1cc(/C=C2/NC(=O)N(Cc3ccccc3F)C2=O)ccc1O	–	–	72	–	95	–
Cc1cc(C)c(C)c(S(=O)(=O)NCCCN2CCOCC2)c1C	–	–	90	–	–	–
Cc1c(Cl)cccc1N1C(=O)c2ccccc2C1=O	–	–	–	–	–	68
CCCCOc1ccccc1NC(=O)Cn1c(-c2nonc2N)nc2ccccc21	–	124	–	–	–	90
COc1cccc(Cn2c(-c3nonc3N)nc3ccccc32)c1	–	96	79	–	86	92
COc1ccc(Cn2c(-c3ccc(Br)cc3)c[n+]3ccccc23)cc1	–	–	64	–	72	–
O=[N+]([O-])c1ccc(Cl)cc1Sc1nc2ccccc2o1	–	69	–	–	–	–
COc1ccc(C(=O)Nc2cccc(OC)c2)cc1	–	–	–	–	–	–
COc1ccc(S(=O)(=O)NCC2CCCN(C(=O)CCC(F)(F)F)C2)cc1 (configuration not stated)	–	–	·	–	·	·
N=c1ccn(Cc2ccc(Cl)cc2)cc1	–	–	68	–	92	–
Cc1ccc(C(=O)O/N=C/c2c(C)nn(C)c2Cl)cc1	–	–	–	–	–	–
CCC1CCCCN1CCCNC(=O)c1ccc(N2CCOCC2)c(NS(=O)(=O)c2ccc(OC)cc2)c1 (configuration not stated)	–	–	52	–	–	–
O=C(CN1CCCN(Cc2ccc(F)cc2)S1(=O)=O)NC1CCCC1	–	–	·	–	·	·
SMILES	IEC-6 cytotox	aSyn 5UTR inh	BaF3 parental	KLF5 inh	Ba/F3 V617F tox	APP transl inh
c1ccc(CCNc2ncnc3ccccc23)cc1	–	–	68	–	65	–
Fc1ccccc1CNc1ncnc2sccc12	–	–	·	–	·	·
CCN(CC)CCNC(=O)Cc1nn(Cc2ccccc2)c(=O)c2ccccc12	–	–	–	–	–	–
O=C(N/N=C(\c1ccccc1)c1cccnc1)c1ccc(O)cc1	–	–	·	–	·	·
CC[N+]1=CN(c2ccccc2)C(C)=CC1(C)C	–	–	52	–	40	–
Cc1oc2c(C)c3oc(=O)c(CCC(=O)N4CCC(C(=O)NCCC(=O)O)(c5ccccc5)CC4)c(C)c3cc2c1C	–	–	·	–	·	·
Cc1ccc(OCCC(=O)OCC(=O)c2c(N)n(C)c(=O)n(C)c2=O)cc1	·	–	·	·	·	·
CCN(CC(=O)Nc1cc(Cl)ccc1C)C(=O)CCOc1ccc(C)cc1	·	–	·	·	·	·
Oc1ccccc1N=Nc1ccccc1O	–	?	–	–	–	83
COc1cccc(-c2nnc3n2N=C(c2cc(OC)ccc2OC)CS3)c1	–	–	–	–	–	–
COc1ccnc(N=CNOCc2cccc(Cl)c2Cl)c1C#N	–	–	–	–	–	–
CCn1nc(C)c(CNC(=O)c2cc(COc3ccc(F)cc3Cl)on2)c1C	–	–	64	–	67	·
CCN(CC)S(=O)(=O)c1cccc(C(=O)N/N=C(\C)c2ccc(O)cc2O)c1	–	111	–	–	–	–
CC(C(=O)N=c1sc2ccccc2n1C)N1C(=O)C2CC=CCC2C1=O (configuration not stated)	–	–	–	–	–	–
O=C(NNC(=S)NC(=O)c1ccccc1[N+](=O)[O-])c1ccccc1[N+](=O)[O-]	–	–	–	–	–	–
O=C(NNC(=S)NC(=O)c1cccnc1)c1ccc(F)cc1	–	–	–	–	–	·
COc1cccc(OCCNC(=O)c2ccc(C)cc2)c1	–	–	·	–	·	·
CCC(C)[C@H](NC(=O)Nc1ccc(C)cc1C)C(=O)O (some centres not stated)	–	–	–	–	–	·
Cc1ccc(NC(=S)N2CCN(C(=O)C3CCCO3)CC2)cc1 (configuration not stated)	–	–	–	–	–	–
FC(F)(F)C(Oc1nc(NC2CCCCC2)nc(N2CCOCC2)n1)C(F)(F)F	–	–	–	–	–	–
CS(=O)(=O)c1nc(-c2ccccc2)cc(C(F)(F)F)n1	–	–	–	–	–	62
COC(=O)c1ccc2c(c1)C(=O)/C(=C/c1ccc(O)cc1)O2	–	–	–	–	–	–
C=CCOc1ccc(CNc2nccs2)cc1	–	–	–	–	–	–
S=C(Nc1ccc(Cl)cc1)N1CCN(Cc2ccccc2)CC1	–	–	49	–	28	–
CCc1ccc(/C(C)=N/NC(=O)c2ccccn2)cc1	–	–	–	–	–	–
SMILES	IEC-6 cytotox	aSyn 5UTR inh	BaF3 parental	KLF5 inh	Ba/F3 V617F tox	APP transl inh
CCc1ccccc1OCC(=O)Nc1nc(-c2cccnc2)cs1	–	70	–	–	–	–
Cc1nc(Nc2nc3c(c(=O)[nH]2)CCC3)nc2ccccc12	·	126	·	·	·	·
Cc1cc(C(=O)N/N=C/c2cc(Br)cc(Br)c2OC(=O)c2ccccc2)n[nH]1	–	89	–	–	–	–
O=C(CN1C(=O)NC(Cc2ccccc2)C1=O)Nc1ccc(OC(F)F)cc1 (configuration not stated)	·	–	·	·	·	·
c1ccc(-c2ccc(C3=Nn4c(nnc4-c4cccs4)SC3)cc2)cc1	–	–	–	–	–	·
O=C(NCc1ccc2c(c1)OCO2)c1cc([N+](=O)[O-])ccc1N1CCCCC1	55	–	48	–	63	79
